PubChem BioAssay AID504339 (National Center for Advancing Translational Sciences (NCATS), 2011)
The campaign covered roughly 390,000 compounds. About 17,000 (4.4%) were called active. Not shown: some 8% with an inconclusive outcome. Many of the other results were omitted from the sample, so actives are more common in it than they were. A number with no mark means an inactive call. Calls follow the shape of the dose curve; as a rule, active = well fitted inhibition curve with a large enough effect; inconclusive = small, poorly fitted or top-dose-only effect; inactive = no such curve, though single readings can be large or run the other way.

The compounds below were run against Lysine-specific demethylase 4A (Homo sapiens) (UniProt O75164) (assay: qHTS Assay for Inhibitors of JMJD2A-Tudor Domain). Conditions: AlphaScreen JMJD2A-Tudor / H3K4me3 peptide binding; series mostly up to 114 µM; activity change, negative = inhibition: at the top concentration.
Lysine-specific demethylase 4A (Homo sapiens), sequence (O75164 whole entry, looked up, the tested form may be a part): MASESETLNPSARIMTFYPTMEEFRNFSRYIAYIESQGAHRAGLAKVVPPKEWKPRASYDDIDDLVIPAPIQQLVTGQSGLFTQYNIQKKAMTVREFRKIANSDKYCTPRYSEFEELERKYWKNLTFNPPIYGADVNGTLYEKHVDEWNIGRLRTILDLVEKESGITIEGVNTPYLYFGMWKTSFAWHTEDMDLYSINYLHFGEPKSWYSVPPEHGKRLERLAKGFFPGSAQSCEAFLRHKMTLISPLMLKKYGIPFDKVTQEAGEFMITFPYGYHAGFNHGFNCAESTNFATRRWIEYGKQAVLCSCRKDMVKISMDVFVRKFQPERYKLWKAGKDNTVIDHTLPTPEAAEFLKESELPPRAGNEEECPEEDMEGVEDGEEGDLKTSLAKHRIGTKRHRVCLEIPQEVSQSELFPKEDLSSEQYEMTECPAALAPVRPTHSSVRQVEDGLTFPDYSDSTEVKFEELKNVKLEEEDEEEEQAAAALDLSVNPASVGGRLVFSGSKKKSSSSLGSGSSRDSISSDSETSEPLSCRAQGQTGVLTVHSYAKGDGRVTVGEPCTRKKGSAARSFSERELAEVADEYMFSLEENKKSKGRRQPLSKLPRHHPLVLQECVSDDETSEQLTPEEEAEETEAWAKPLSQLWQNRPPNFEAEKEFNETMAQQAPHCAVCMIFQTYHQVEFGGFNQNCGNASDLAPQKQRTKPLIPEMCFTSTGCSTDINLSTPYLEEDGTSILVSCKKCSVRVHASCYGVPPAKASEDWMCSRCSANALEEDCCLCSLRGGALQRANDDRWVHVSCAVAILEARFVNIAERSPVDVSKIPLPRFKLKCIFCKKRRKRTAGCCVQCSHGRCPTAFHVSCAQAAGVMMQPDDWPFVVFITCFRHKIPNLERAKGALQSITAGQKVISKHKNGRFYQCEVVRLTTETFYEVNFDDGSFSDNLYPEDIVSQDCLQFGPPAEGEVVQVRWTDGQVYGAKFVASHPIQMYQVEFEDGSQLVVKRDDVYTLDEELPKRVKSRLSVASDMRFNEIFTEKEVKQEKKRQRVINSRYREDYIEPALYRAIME
% is scaled to controls: 0 for no effect and ±100 for the full control effect; potency is read from the fitted curve at half-maximal effect.
Also: nearly all actives have a fitted effect of over 50% in size.

Compound | activity change, negative = inhibition [%] | Potency
Cc1ccc(CC2CC(=O)N(c3ccc4c(c3)OCCO4)C2=O)cc1 (stereo unspecified) | -8.3 | –
Cc1ccc(/C=N\n2c(-c3ccccc3)n[nH]c2=S)s1 | – | 50.1 µM (active)
O=C(CSc1cccc2cccnc12)N/N=C/c1cccnc1 | -4.86 | –
O=C(CN1CCOCC1)Nc1ccccc1 | -10.5 | –
CCOC(=O)Cc1ccc(NC(=O)Nc2c[nH]c(=O)[nH]c2=O)cc1 | -8.28 | –
O=C(COc1ccc(Cl)cc1)NCCC1=CCCCC1 | 35.4 | –
Cc1coc2c(O)cc3c(c12)OC1(N2CCCCC2)C(=O)NCCCC31 (stereo unspecified) | – | 20 µM (active)
Cc1ccc(-n2ccc(=O)c(C(=O)O)n2)cc1 | -20.1 | –
Cc1ccc2c(c1)C(c1ccccc1)N(C(=O)c1ccc(F)cc1)CC(=O)N2 (stereo unspecified) | -0.699 | –
CCOC(=O)c1cc(-c2ccc(OC)c(S(=O)(=O)Nc3ccc(OC)cc3OC)c2)on1 | -13 | –
COc1ccccc1CNC(=O)c1ccc(CS(=O)c2ccccc2Cl)o1 (stereo unspecified) | 8.79 | –
CC1=C(C(=O)OCC2CCCCC2)C(c2c(F)cccc2Cl)CC(=O)N1 (stereo unspecified) | 3.42 | –
COc1ccc(C(=O)c2c(C)c(CCC#N)n3ccccc23)c(OC)c1 | – | 35.5 µM (active)
Cc1ccccc1NC(=O)Cn1cc(C(=O)c2cccs2)c2ccccc21 | 9.97 | –
O=C(O)c1cccc(N=NN2CCCCCC2)c1 | -9.09 | –
Cc1cc(NC(=O)CCC(=O)N(CC(=O)NCC2CCCO2)c2ccccc2)no1 (stereo unspecified) | -10.2 | –
O=C(NCCCN1CCOCC1)c1ccc2c(c1)N(Cc1cccc(F)c1)C(=O)c1ccccc1S2 | 0.389 | –
COc1ccc(S(=O)(=O)c2c(Nc3cccc(Cl)c3)sc(C(=O)c3ccccc3)c2N)cc1 | -24.2 | –
Cc1ccc(CNC(=O)c2c(O)nc3c(C)cccn3c2=O)cc1 | -3.64 | –
O=S(=O)(c1cccc(C(F)(F)F)c1)N1CCN(c2nc(-c3cccs3)nc3ccccc23)CC1 | -23.4 | –
CCN(CCCNC(=O)c1c(C)oc2ncn(CC(C)C)c(=O)c12)Cc1ccccc1 | -0.647 | –
CCCC(=O)Nc1cc(C(=O)NCc2ccc(OC)cc2)ccc1S(=O)(=O)c1ccc(Cl)cc1 | -12.5 | –
Cc1ccc(CN2CCC(CNC(=O)c3cnn(-c4ccc(C)cc4)c3C3CCN(C(=O)OC(C)(C)C)CC3)CC2)cc1 | -28.8 | –

Compound | activity change, negative = inhibition [%] | Potency
CNC(=O)NC(=O)CSc1nnc(-c2ccc(F)cc2)n1CC1CCCO1 (stereo unspecified) | -27.5 | –
Cc1cccc(OCC(O)CN2CCN(CCN3C(=O)c4cccc5cccc(c45)C3=O)CC2)c1C (stereo unspecified) | – | 39.8 µM (active)
CSc1nc(Nc2ccc(F)cc2)cc(-c2ccccc2)n1 | 43.4 | –
O=C(NCc1nnc(C(=O)Nc2ccc(C(F)(F)F)cc2Cl)o1)c1ccccc1 | -20.5 | –
Oc1ccccc1-c1nc2ccc(Cl)cn2c1Nc1ccc2c(c1)OCCO2 | -10.3 | –
CCN1CCN(C(c2ccc(C)cc2)c2c(O)cc(C)n(Cc3ccco3)c2=O)CC1 (stereo unspecified) | -20.5 | –
COc1ccc(C)cc1-n1nnnc1SCc1nc2ccccc2c(=O)[nH]1 | -1.46 | –
CC(=O)N1CCCc2cc(S(=O)(=O)N3CCC(C(=O)NC4CCCCC4)CC3)ccc21 | -7.74 | –
Cc1ccc(-c2nnc3c4ccccc4c(C)nn23)cc1NC(=O)c1cccc(Br)c1 | -3.78 | –
Cc1ccc(Cl)cc1N(C)C(=O)Cn1nc(Cc2cccnc2)c2ccccc2c1=O | -28.5 | –
Cc1cccc(C2c3[nH]c4ccccc4c3CCN2C(=O)c2cc(-c3cccn3C)n[nH]2)n1 (stereo unspecified) | – | 56.2 µM (active)
COc1cccc(NC(=O)CSc2cc(=O)n(C)c3ccc(Cl)cc23)c1 | -9.09 | –
CCCCN(C)S(=O)(=O)c1ccc(C(=O)Nc2sc3c(c2C(N)=O)CC(C)(C)NC3(C)C)cc1 | -27.5 | –
Cn1c(SCC(=O)N2CCCc3ccccc32)ncc(C(=O)Nc2ccc(F)cc2)c1=O | 2.27 | –
COc1ccc(Cl)cc1C(=O)Nc1ccc(N(C)C(C)=O)cc1 | -14.2 | –
CCN(C(=O)CSc1ncn[nH]1)c1cccc2ccccc12 | – | 3.16 µM (active)
O=S(=O)(NCCc1nnc2ccc(SCc3ccc(Cl)cc3Cl)nn12)c1ccccc1 | -28.2 | –
COc1ccc(OC)c(NC(=O)CCN2CCC(C)CC2)c1 | -24.4 | –
O=C(C1CC(=O)N(C2CCCCC2)C1)N1CCN(c2ccccc2)CC1 (stereo unspecified) | -33.1 | –
Cc1ccc(CNCc2ccc3c(c2)OCO3)c(C)c1 | – | 39.8 µM (active)
C=CC1=C(C(=O)O)N2C(=O)[C@@H](NC(=O)/C(=N/OCC(=O)O)c3csc(N)n3)[C@H]2SC1 | – | 25.1 µM (active)
Fc1ccccc1Oc1ncnc2c1oc1ccccc12 | 7 | –
CCOC(=O)c1ccccc1CN1C(=O)c2ccccc2S1(=O)=O | 7.12 | –
